From PubChem
Only some compounds are listed: those with a hit (about 18% of all), similar ones and a draw of the others.
DT40 TDP1 no CPT: qHTS for Inhibitors of human tyrosyl-DNA phosphodiesterase 1 (TDP1): qHTS in cells in absence of CPT; DT40 Tdp1-/- hTDP1 cells, no CPT, ATP luminescence, 48 h; Potency, µM (titrated, usually from 46.2 µM), inactives show top-dose activity change, negative = growth inhibition, most hits filed as inhibitors; actives 15% (n = 420,000); also: nearly all actives have a fitted effect of over 55% in size
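DT40 Tdp1-/-;hTDP1 cells, no CPT (DMSO vehicle only), 400 cells/well; compounds pin-transferred; ≥48 hr, 37 °C; CellTiter-Glo 30 min RT dark, luminescence read.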
VDR inhibitor: blocks the human vitamin D receptor; actives 0.93% (n = 400,000); VDR-SRC2-3 peptide fluorescence polarization, 2 h; P11473; AID 504847; Potency, µM, for inactives: max response, negative = inhibition, hits mostly inhibitors
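Measured by FP: displacement of SRC2-3 coactivator peptide from VDR by library compounds, following a two-hour ambient incubation.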
DT40 TDP1 CPT: growth inhibition of DT40 Tdp1-/-;hTDP1 cells with camptothecin (screen for TDP1 inhibitors). chicken DT40 Tdp1-/-;hTDP1 cells + 20 nM CPT, ATP luminescence, 48 h. Potency, µM (highest dose often 46.2 µM), inactives show at the top dose activity change, negative = growth inhibition, usual class: inhibitors. actives 12% (n = 420,000). AID 686979; also: nearly all actives have a fitted effect of over 55% in size
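Chicken DT40 Tdp1-/- cells stably complemented with human TDP1 were seeded at 400 cells/well in medium containing 20 nM camptothecin, exposed to pin-transferred compounds, and grown at 37 °C for at least 48 hr. Viability was read as ATP luminescence.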
PLK1 PBD inh: blocks phosphopeptide binding to human PLK1 polo-box domain; P53350; Plk1 PBD binding of FITC phosphopeptide, fluorescence polarization; Potency, µM, inactives show max response, negative = inhibition, hits mostly inhibitors; actives 2.8% (n = 360,000); also: series mostly up to about 57 µM; nearly all actives have a fitted effect of over 65% in size
KAT2A inh: inhibitors of human GCN5L2 histone acetyltransferase; Q92830; GCN5L2 HAT assay, ThioGlo1 CoA-SH fluorescence; Potency, µM (top dose mostly 58.9 µM), without a hit: at the highest dose activity change, negative = inhibition, most hits filed as inhibitors; actives 0.21% (n = 390,000); AID 504327
Target sequence (Q92830 whole entry, looked up): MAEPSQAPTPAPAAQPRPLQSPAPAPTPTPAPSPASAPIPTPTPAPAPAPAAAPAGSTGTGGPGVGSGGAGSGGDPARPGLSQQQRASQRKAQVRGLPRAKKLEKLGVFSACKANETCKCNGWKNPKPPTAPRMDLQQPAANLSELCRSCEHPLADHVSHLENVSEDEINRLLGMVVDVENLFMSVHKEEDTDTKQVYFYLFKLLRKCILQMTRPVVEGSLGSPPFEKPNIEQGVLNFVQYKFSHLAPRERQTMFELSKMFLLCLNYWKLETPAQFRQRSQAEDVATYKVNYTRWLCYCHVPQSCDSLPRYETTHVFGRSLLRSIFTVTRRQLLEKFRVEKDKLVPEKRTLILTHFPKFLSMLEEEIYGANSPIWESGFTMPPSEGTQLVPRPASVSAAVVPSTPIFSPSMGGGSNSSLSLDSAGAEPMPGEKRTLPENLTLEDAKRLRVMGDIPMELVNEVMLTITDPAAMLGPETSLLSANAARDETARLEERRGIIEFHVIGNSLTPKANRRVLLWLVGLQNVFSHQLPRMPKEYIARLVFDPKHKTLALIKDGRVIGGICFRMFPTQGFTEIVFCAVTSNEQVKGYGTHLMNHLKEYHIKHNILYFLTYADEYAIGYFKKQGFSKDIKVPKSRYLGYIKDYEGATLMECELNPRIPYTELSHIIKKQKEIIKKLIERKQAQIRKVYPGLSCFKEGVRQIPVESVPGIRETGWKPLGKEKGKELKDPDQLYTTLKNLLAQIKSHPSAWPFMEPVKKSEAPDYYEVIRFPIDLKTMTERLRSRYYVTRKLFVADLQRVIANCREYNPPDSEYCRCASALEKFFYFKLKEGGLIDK
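GCN5L2 (20nM final) in 50mM HEPES, 0.1mM EDTA pH 7.5, 0.01% Tween-20 was preincubated 15 min at room temperature with compound, then given ThioGlo1 (50uM), H3(1-25) peptide (75uM) and acetyl-CoA (70uM); CoA-thiol fluorescence (Ex340/Em540) was read at 0 and 20 min.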
TDP1 block: inhibitors of human tyrosyl-DNA phosphodiesterase TDP1; Q9NUW8; recombinant TDP1, AlphaScreen DNA substrate cleavage; Potency, µM (doses to about 130 µM), for the others: at the highest dose activity change, negative = inhibition, hits mostly inhibitors; actives 0.28% (n = 350,000); AID 485290; also: nearly all actives have a fitted effect of over 40% in size
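Tdp1 1 nM final; 15 min RT w/ cpd; substrate 15 nM, 5 min; beads 10 ug/ml, 10 min; AlphaScreen read. Neg ctrl: no enzyme.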
Active calls of the source: *; ? = inconclusive; · = not tested or not shown; [ ] = dose if it differs, or a comment. Calls follow the shape of the dose curve; as a rule, active = well fitted curve in the direction sought with a large enough effect; inconclusive = small, poorly fitted or top-dose-only effect, or another doubt; inactive = no such curve, though single readings can be large; an effect the other way counts as inactive or inconclusive. % is scaled to controls: 0 for no effect and ±100 for the full control effect; potency is read from the fitted curve at half-maximal effect.

SMILES | DT40 TDP1 no CPT | VDR inhibitor | DT40 TDP1 CPT | PLK1 PBD inh | KAT2A inh | TDP1 block
COc1ccccc1/C=C/C(=O)Nc1ccc2c(c1)CCC2 | 12µM* | ? | -27% | -5% | -6% | -3%
CCCCCCCCNC(=O)c1cccnc1SCC(=O)Nc1ccc(OC)cc1OC | 21µM* | -16% | -26% | -9% | -3% | 3%
COc1cccc(CNC(=O)c2cnc(N3CCCC3)nc2C)c1 | -17% | -10% | 1% | · | 4% | -1%
CCN(c1ccccc1)c1nc(Cl)nc2c1cnn2C | 13µM* | -9% | ? | -10% | · | ·
CC/C=C1/OC(=O)c2ccccc21 | · | · | · | · | · | 8%
COc1ccc(-c2nn(-c3ccccc3)cc2C(=O)n2nnc3ccccc32)cc1 | -44% | 5% | 21µM* | -11% | 1% | 2%
CC(=O)Nc1ccc(S(=O)(=O)NC2(C(F)(F)F)NC(=O)N(c3ccc(C)cc3)C2=O)cc1 (centres undefined) | 0% | -13% | -4% | -16% | -7% | 3%
O=C(NC(=S)NNC(=O)c1cc2ccccc2cc1O)c1ccco1 | ? | ? | ? | -18% | -19% | 10%
Cc1ccc(C2=NS(=O)(=O)N(C)C(C(=O)Nc3ccc(F)cc3F)=C2)cc1 | ? | -13% | 21µM* | -4% | ? | ·
Oc1cccc(/C=N/Nc2cc(N3CCOCC3)nc(N3CCOCC3)n2)c1 | 15µM* | -6% | 16µM* | -10% | -5% | 6%
CCCOc1ccc(F)cc1-c1cc(C(=O)Nc2ccccc2)[nH]n1 | ? | · | 1% | -2% | · | ·
c1ccc(COc2ccc(OCCCCN3CCCC3)cc2)cc1 | 23µM* | -6% | ? | -11% | -4% | 3%
Cc1cccc(-c2ccc3ncnc(N(C)Cc4ccco4)c3c2)c1 | · | · | · | · | -6% | ·
CC(C)NC(=O)N(C)C[C@H]1Oc2c(NC(=O)Nc3ccc(C(F)(F)F)cc3)cccc2C(=O)N([C@H](C)CO)C[C@@H]1C | 18µM* | -4% | ? | -3% | 1% | 1%
COc1ccc(S(=O)(=O)N(C)C)cc1NC(=O)c1ccc(OCC2CCCO2)cc1 (centres undefined) | -25% | · | -15% | -4% | · | ·
COc1cccc(/C=C/C(=O)OCC(=O)Nc2nnc(-c3ccccc3)o2)c1 | -3% | -8% | -4% | -8% | -5% | -5%
Cc1cc(C(=O)CN2CCN(CC(=O)Nc3ccc(F)cc3)CC2)c(C)n1C1CC1 | 2% | -1% | -19% | 1% | 0% | 0%[56.1 µM]
CC(C)CC(C(=O)NCC1CCN(Cc2ccc(F)cc2)CC1)N1Cc2ccccc2C1=O (centres undefined) | 21µM* | 12% | 23µM* | · | 2% | 5%
Nc1c(C(=O)Nc2ccccc2F)sc2nc3c(cc12)CCCCCC3 | 3.7µM* | 13% | 2.6µM* | · | -13% | ·
O=C(Nc1nnc(C(F)(F)F)s1)c1ccc(Br)s1 | 15µM* | -8% | 13µM* | 0% | -1% | 5%
CNC(=S)N1CCC(NC(=O)C23CC4CC(CC(C4)C2)C3)CC1 | ? | ? | ? | 8.4µM* | 0% | 3%
CC1Cc2ccccc2N1C(=O)CSc1nnc2c(n1)[nH]c1ccc(F)cc12 (centres undefined) | 21µM* | -2% | ? | -16% | -4% | -5%
COc1ccc(-n2c(=O)c3c(c4cc(OC)ccc4n3C)n(CC(=O)N3CCCC3)c2=O)cc1 | ? | 13% | ? | · | ? | 6%
COc1ccc(N=Nc2ccc(N)nc2N)cc1 | -25% | 9% | -21% | -6% | -7% | 9%
CCOC(=O)N1CCN(C(=O)CSc2nc3c([nH]c4ccccc43)c(=O)n2CC)CC1 | 15µM* | -9% | ? | -1% | -1% | 4%
SMILES | DT40 TDP1 no CPT | VDR inhibitor | DT40 TDP1 CPT | PLK1 PBD inh | KAT2A inh | TDP1 block
Cc1ccc(NCCC(=O)c2ccccc2)cc1Cl | 15µM* | 11% | 10µM* | 3% | -5% | 6%
COc1ccc(C(=O)NCC(=O)N2CCN(c3ccccc3)CC2)cc1 | -8% | -5% | -13% | 3% | -1% | 4%
COc1ncc2nc(-c3ccc(F)cc3)c(=O)n(C[C@H]3CCCO3)c2n1 | -11% | -12% | 7% | · | 0% | ·
O=C(c1ccccc1Cl)N1CCCCC1CCN1CCCCC1 (centres undefined) | -6% | 8% | -21% | · | -5% | 7%
CCn1c(=O)n(CC)c2cc(N3CCCC3)c(NC(=O)c3ccc(C)c([N+](=O)[O-])c3)cc21 | 7.3µM* | 2% | 6.5µM* | -11% | -6% | 3%
CN(C)c1ccnc(-c2ccccc2C(F)(F)F)n1 | ? | -26% | -25% | · | -7% | ·
Nc1ncnc2c1ncn2[C@@H]1O[C@H](C(=O)NCC2CCN(Cc3ccccc3)CC2)[C@@H](O)[C@H]1O | -11% | · | -3% | -1% | · | ·
CC1CCCCN1S(=O)(=O)c1ccc(C(=O)Nc2nnc(-c3ccco3)o2)cc1 (centres undefined) | 26µM* | -18% | 15µM* | -7% | -6% | 4%
CC1=C(C(=O)N(C(C)C)C(C)C)CC(CC(=O)NC2CCCC2)C(=O)N1Cc1ccc(C(C)(C)C)cc1 (centres undefined) | 23µM* | · | 21µM* | -3% | · | ·
Cc1ccnc2ccc(I)cc12 | -23% | · | ? | · | · | ·
COCCCn1c(=S)[nH]c2sc3c(c2c1=O)CCCS3 | 21% | 3% | 0% | -16% | ? | 9%
O=C(CC1C(=O)NCCN1Cc1c(F)cccc1Cl)NCCCN1CCCC1=O (centres undefined) | 11% | -3% | 11% | -2% | ? | 2%[56.1 µM]
CC(Oc1ccc(-c2ccccc2)c(F)c1)c1ccn(S(=O)(=O)c2ccc(F)cc2)n1 (centres undefined) | ? | -13% | ? | 3% | -11% | -10%
CC(Sc1nc2sc3c(c2c(=O)n1-c1ccccc1)CCCC3)C(=O)O (centres undefined) | 9% | 43% | -18% | -6% | -13% | -1%
C[n+]1c(-c2ccccc2)cc2c(=Cc3ccc([N+](=O)[O-])cc3)c3ccccc3n21 | 4.1µM* | ? | 1.8µM* | 2.1µM* | · | ·
COCCn1c(SCC(=O)Nc2cccc(F)c2)nc2c(c1=O)SCC2 | 5% | -8% | -18% | -1% | -28% | 4%
CCc1cccc(CC)c1NC(=O)C(Cc1ccccc1)NS(=O)(=O)c1cccc2nsnc12 (centres undefined) | ? | -5% | ? | · | -4% | 5%
O=C(NCCCN1CCCC1=O)c1cccc(S(=O)(=O)Nc2ccc(Br)cc2)c1 | -20% | -14% | -10% | -15% | ? | -2%
COc1ccc(N(C)S(=O)(=O)c2cccc(C(=O)Nc3cccc(C(=O)NC4CC4)c3)c2)cc1 | 16µM* | 2% | 15µM* | -2% | -5% | 0%
CC1(C(=O)NS(=O)(=O)C2CC2)CCCN(C(=O)/C=C/c2ccccc2)C1 (centres undefined) | 15µM* | · | ? | 1% | · | ·
COCCNC(=O)C(C)OC(=O)C1=Cc2ccccc2OC1 (centres undefined) | 2% | -22% | -5% | -10% | 22% | 3%
